# Screening data from PubChem BioAssay.
# TDP1 block: blocks human tyrosyl-DNA phosphodiesterase 1 | recombinant TDP1, AlphaScreen DNA substrate cleavage | AID 485290 | Potency, µM (titrated, usually from 130 µM), inactives show at the highest dose activity change, negative = inhibition, hits mostly inhibitors | actives 0.28% (n = 350,000); further: potency means the concentration at half of the fitted maximal effect; on the % scale 0 is the no-effect control and ±100 the full control effect; nearly all actives have a fitted effect of over 40% in size
# Target sequence (Q9NUW8 whole entry, looked up): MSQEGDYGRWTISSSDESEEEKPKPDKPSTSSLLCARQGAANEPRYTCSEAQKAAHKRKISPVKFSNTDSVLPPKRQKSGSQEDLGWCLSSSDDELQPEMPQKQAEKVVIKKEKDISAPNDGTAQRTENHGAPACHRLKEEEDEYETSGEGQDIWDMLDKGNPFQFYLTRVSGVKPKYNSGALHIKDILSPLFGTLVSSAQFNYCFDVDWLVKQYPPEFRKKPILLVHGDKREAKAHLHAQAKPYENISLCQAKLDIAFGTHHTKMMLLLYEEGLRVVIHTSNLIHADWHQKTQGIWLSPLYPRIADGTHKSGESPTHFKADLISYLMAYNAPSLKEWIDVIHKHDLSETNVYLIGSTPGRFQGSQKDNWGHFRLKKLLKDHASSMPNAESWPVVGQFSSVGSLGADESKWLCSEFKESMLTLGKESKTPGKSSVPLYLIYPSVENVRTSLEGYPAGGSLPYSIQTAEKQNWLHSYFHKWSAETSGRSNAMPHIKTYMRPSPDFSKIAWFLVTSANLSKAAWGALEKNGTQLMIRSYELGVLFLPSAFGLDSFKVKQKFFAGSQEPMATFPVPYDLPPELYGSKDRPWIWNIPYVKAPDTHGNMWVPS
#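 Enzyme-compound mixtures sat 15 min at room temperature, followed by a 5 min reaction with 15 nM final substrate and 10 min with AlphaScreen beads. Recombinant human Tdp1 was used at 1 nM final.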
# TDP1 cell CPT: growth inhibition of DT40 Tdp1-/-;hTDP1 cells with camptothecin (screen for TDP1 inhibitors). chicken DT40 Tdp1-/-;hTDP1 cells + 20 nM CPT, ATP luminescence, 48 h. Potency, µM (highest dose often 46.2 µM), without a hit: at the highest dose activity change, negative = growth inhibition, hits mostly inhibitors. actives 12% (n = 420,000). AID 686979; further: potency means the concentration at half of the fitted maximal effect; on the % scale 0 is the no-effect control and ±100 the full control effect; nearly all actives have a fitted effect of over 55% in size
#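 Cell growth measured by CellTiter-Glo luminescence after a minimum 48 h, 37 C compound exposure with 20 nM CPT in Tdp1-knockout DT40 cells stably expressing hTDP1, seeded 400/well; qHTS titration format.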
# TDP1 cell noCPT: qHTS for Inhibitors of human tyrosyl-DNA phosphodiesterase 1 (TDP1): qHTS in cells in absence of CPT; DT40 Tdp1-/- hTDP1 cells, no CPT, ATP luminescence, 48 h; Potency, µM (top dose mostly 46.2 µM), for the others: top-dose activity change, negative = growth inhibition, hits mostly inhibitors; actives 15% (n = 420,000); AID 686978, 2013; further: potency means the concentration at half of the fitted maximal effect; on the % scale 0 is the no-effect control and ±100 the full control effect; nearly all actives have a fitted effect of over 55% in size
#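 Seeded 400 DT40-hTDP1 cells/well (vehicle DMSO, no 20 nM CPT); pinned compounds; ≥48 hr at 37 °C; CellTiter-Glo luminescence as viability measure.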
# IL1B secr inh: blocks inflammasome-driven IL-1 beta release; activity change, % at 57.5 µM; actives 4.7% (n = 360,000); THP-1 LPS/ATP IL-1B secretion, AlphaLISA, 16 h; stronger effect = lower value; in the data active means activity change below about -50%; inconclusive means mostly about -30% to -49%; further: on the % scale 0 is the no-effect control and ±100 the full control effect
#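 Secreted IL-1B measured by AlphaLISA bead assay after 16 h compound exposure of THP-1 cells; compounds (final up to 57.5 uM) added 1 h before LPS (250 ng/mL) and ATP (1.25 mM) stimulation; lower signal means less secretion.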
# TGFb SMAD3 inh: blocks TGF-b signaling; HepG2 CAGA-GFP TGF-b/SMAD3 reporter, GFP fluorescence, 18 h; TGF-beta stimulated, 500 pg/mL final; Potency, µM (top dose mostly 46.1 µM), for inactives: top-dose activity, negative = inhibition, usual class: inhibitors; actives 1.2% (n = 410,000); AID 588855; further: potency means the concentration at half of the fitted maximal effect; on the % scale 0 is the no-effect control and ±100 the full control effect; nearly all actives have a fitted effect of over 65% in size
#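 HEPG2 CAGA-GFP reporter cells (1000/well, DMEM with 1% FBS) received compounds, then recombinant TGF-beta at 500 pg/mL final for 18 hours at 37 degrees C. Per-cell GFP summed per well was normalised to unstimulated and stimulated DMSO controls before curve fitting.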
# HepG2 tox: counter-screen for TGF-b inhibitors: cytotoxicity in HepG2 cells. HepG2 CAGA-GFP viability, ATP luminescence, 18 h. Potency, µM (highest dose often 46.1 µM), for inactives: at the top dose activity change, negative = cytotoxicity, actives largely listed as cytotoxic. actives 0.76% (n = 410,000). AID 588856; further: potency means the concentration at half of the fitted maximal effect
#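 HepG2 CAGA-GFP cells (1000/well, DMEM with 1% FBS) received compound, then TGF-beta at 500 pg/mL final, and were incubated 18 hours at 37 degrees C. Viability was read by CellTiter-Glo luminescence. Media-only wells were set as complete cell-killing and DMSO as no toxicity.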
# Active calls of the source: *; i = inactive; ? = inconclusive; . = no result given; ! = not confirmed by another sample; [ ] = remark or other dose. Shown are actives, neighbours in structure and some others; about 19% of the full set was active somewhere. Unless noted, the call rests on the fitted dose curve; in most records, active means well fitted curve in the direction sought with a large enough effect; inconclusive means small, poorly fitted or top-dose-only effect, or another doubt; inactive means no such curve, though single readings can be large; an effect the other way counts as inactive or inconclusive.
SMILES,TDP1 block,TDP1 cell CPT,TDP1 cell noCPT,IL1B secr inh,TGFb SMAD3 inh,HepG2 tox
CCc1cccc(C)c1NC(=O)Cn1c(=O)cc(C(F)(F)F)c2c(C)nn(C)c21,2%,?,?,.,-12%,0%
CCN(CC)CCNC(=O)c1cc2c(=O)n(C)c3cc(Cl)ccc3c2s1,2%,?,21µM*,.,14%,-16%
Cc1nn(Cc2ccccc2)c(C)c1NC(=O)CSc1nc2sc3c(c2c(=O)n1C)CCC3,.,?,18µM*,39,10%,-24%
O=S(=O)(NC1CC1)c1ccc(S(=O)(=O)N2CCN3CCCC3C2)cc1 (configuration not stated),2%,-1%,-6%,9,-2%,3%
Cc1cc(C)c2sc(N(CCCN(C)C)C(=O)c3ccc(S(=O)(=O)N(C)Cc4ccccc4)cc3)nc2c1,9%,?,?,-110*,?,-114%
O=C(CSc1ccc(-c2cccnc2)nn1)Nc1ccc(F)c(F)c1,0%,?,?,2,-2%,-12%
Cc1c(C(=O)Nc2ccccc2Br)oc2ccc(S(=O)(=O)N3CCOCC3)cc12,10%,-13%,1%,.,0%,-23%
S=c1nc[nH]c2nc[nH]c12,32µM*,?,19µM*!,38,3%,1.4µM*!
CC(C)(C)c1ccc(C(=O)OC/C(O)=C(\C#N)c2nc3ccccc3s2)cc1,3%,?,?,i,-27%,1%
Cc1ccc(NC(=O)COc2ccccc2)cc1S(=O)(=O)N1CCCCCC1,0%[0.505 µM],?,29µM*,-20,?,-32%
CCCc1cc(NCCN(C)C)n2c(nc3ccccc32)c1C#N,.,-9%,?,-10,-1%,-9%
O=C(CCN1CCOCC1)c1ccccc1,-2%,2.6µM*,3.5µM*,-72*,?,-84%
COc1ccc(-c2c(=O)n(OCc3ccccc3[N+](=O)[O-])c3ccccc3[n+]2[O-])c(OC)c1,1%,?,18µM*,-9,-10%,-8%
NCc1csc(NC(=O)Nc2cccc(Cl)c2)n1,.,?,?,0,-17%,-1%
Cc1cc(Cl)cc(C)c1OCCn1ccnc1,.,5.2µM*,5.2µM*,160,14%,3%
CC(=O)NC1=NN(C(C)=O)C(C)(c2ccc3ccccc3c2)S1 (configuration not stated),0%,-27%,?,21,4%,-5%
Cc1ccc(NC(=O)N2CCN(C/C=C/c3ccccc3)CC2)cc1,6%,-2%,1%,-8,-16%,-22%
O=C(NCC(c1ccco1)N1CCc2ccccc21)c1cccc([N+](=O)[O-])c1 (configuration not stated),.,16µM*,21µM*,-4,-34%,-8%
CC(=O)Nc1nonc1-c1nnc(SCC(=O)Nc2ccc(C)c(Cl)c2)n1C,2%,-16%,-19%,.,-26%,2%
CCOc1ccc(CCNC(=O)c2ccc(Nc3nc4ccccc4n4nnnc34)cc2)cc1OCC,0%,-23%,?,.,1%,4%
COc1ccc2c(c1)c1c(c(=O)n(-c3ccc(C)cc3)c(=O)n1CC(=O)NCC1CCCO1)n2C (configuration not stated),.,-15%,?,37,?,-55%
